Measured values taken from ChEMBL document CHEMBL4513146, “CO-ADD screening of Karazin Kharkiv National University (Ukraine) compounds”.
Potency and affinity values are given separately.

Tests used:
Staphylococcus aureus = settings: Concentration 32 ug.mL-1;; ASSAY_TEST Inhibition of Bacterial Growth; detection method Absorption (OD600); MEDIA CAMHB; plate type 384well; NBS; CORNING #3640; time 18 hr
Escherichia coli = settings: Concentration 32 ug.mL-1;; ASSAY_TEST Inhibition of Bacterial Growth; detection method Absorption (OD600); MEDIA CAMHB; plate type 384well; NBS; CORNING #3640; time 18 hr

| SMILES | Inhibition (Staphylococcus aureus) [%] | Inhibition (Escherichia coli) [%] |
| --- | --- | --- |
| CCOC(=O)c1ccc(NC(=O)Cn2nc3ccc(-c4ccc(Cl)cc4)nn3c2=O)cc1 | 7.47 | -1.44 |
| Cc1ccc(Cl)cc1N1CCN(C(=O)CCc2nnc3c4cc(-c5ccccc5)nn4ccn23)CC1 | 1.17 | -6.03 |
| Cc1ccc(-c2ccc3nn(Cc4cccc(Br)c4)c(=O)n3n2)cc1 | 2.3 | -6.95 |
| CCOc1ccc(-c2nc(CSc3nc4ccccc4n4c(C(C)C)nnc34)c(C)o2)cc1 | -10.96 | -11.72 |
| COc1ccc(NC(=O)Cn2nc3c(Oc4ccc(C)cc4)nccn3c2=O)cc1Cl | -1.59 | -3.22 |
| COc1ccc(CCNC(=O)Cn2nc3c(N4CCOCC4)nccn3c2=O)cc1OC | 21.7 | 0.1 |
| CSc1ccc(CNC(=O)Cn2nc3c(Oc4ccccc4)nccn3c2=O)cc1 | 10.07 | 1.2 |
| Cc1ccc(-c2cc3c4nn(CC(=O)Nc5cccc(C)c5C)c(=O)n4ccn3n2)cc1C | 13.1 | -0.36 |
| COc1ccccc1-n1ccn2c(SCC(=O)c3ccc(C)cc3C)nnc2c1=O | 6.26 | -10.12 |
| Cc1cc(C)cc(NC(=O)Cn2nc3ccc(SC(C)(C)C)nn3c2=O)c1 | 9.02 | -2.5 |
| CCc1ccccc1NC(=O)CSc1nnc2c(=O)n(-c3ccccc3)ccn12 | 10.95 | -0.17 |
| COc1cccc(-n2ccn3c(SCC(=O)NC(C)C)nnc3c2=O)c1 | 11 | -7.26 |
